Results filed as inconclusive are left out. Active and inactive are the calls of the source. Calls follow the shape of the dose curve; as a rule, active = well fitted cell-killing curve with a large enough effect; inconclusive = small, poorly fitted or top-dose-only effect; inactive = flat fitted curve, though single readings scatter.
Assay: Cell Viability - LYMP1-003 - Assay at 40 hr (AID 964); also: nearly all actives have a fitted effect of over 60% in size
Details: LYMP1-003 lymphoblastoid viability; series mostly up to 92.2 µM; activity change, negative = cytotoxic: at the top concentration
Text: NIH Chemical Genomics Center [NCGC]
NIH Molecular Libraries Screening Centers Network [MLSCN]
National Institutes of Environmental Health Sciences [NIEHS]
National Toxicology Program [NTP]
We have developed a 1536-well cell-based assay for quantitative high throughput screening (qHTS) against a number of cell lines to determine in vitro cytotoxicity of small molecules. This particular assay uses a human lymphoblastoid cell line (LYMP1-003) purchased from Coriell Institute for Medical Research.
NCGC Assay Protocol Summary:
The CellTiter-Glo luminescent cell viability assay (Promega) is a homogeneous method to measure the number of viable cells in culture. The end point readout of this assay is based on quantitation of intracellular ATP, an indicator of metabolic activity, using the luciferase reaction. Luciferase catalyzes the oxidation of beetle Luciferin to oxyluciferin and light in the presence of ATP. The luminescent signal is proportional to amount of ATP present.
Using the CellTiter-Glo luminescent cell viability assay, the amount of cellular ATP was measured in the lymphoblastoid cell line with complete culture medium following compound treatment for 40 hours. The assay was performed in opaque white Kalypsys 1536-well plates. In the screen, tetraoctylammonium bromide was used as positive control. Library compounds were measured for their ability to cause acute toxicity in the cell line, as reflected by a decrease in intracellular ATP levels, in a concentration-dependent manner. […] AC50 values were determined from concentration-response data modeled with the standard Hill equation.
qHTS protocol for CellTiter Glo lymphoblastoid cellular assay
[Step] [Parameter] [Value] [Description]
1. Reagent; 5 uL; 2500 lymphoblastoid cells/well
2. Time; 5 hr; 37 C incubation
4. Controls; 23 nL; Tetraoctylammonium bromide 6.4pM to 92 uM
5. Time; 40 hr; 37 C incubation
6. Reagent; 5 uL; CellTiter Glo reagent
7. Time; 30 min; Room Temperature
8. Detection; Luminescence; Viewlux plate reader
Keywords: cell viability, cytotoxicity, lymphoblastoid cell line, luminescence, NTPHTS, NTPHTS_NCGC, NIEHS, DSSTox, MLSMR, MLSCN, NIH Roadmap, qHTS, NCGC
% is scaled to controls: 0 for no effect and ±100 for the full control effect; potency is read from the fitted curve at half-maximal effect.

SMILES	activity change, negative = cytotoxic	Potency
O=C(OCc1ccccc1)c1ccccc1O	6.61% (inactive)	
CC(C)S	8.64% (inactive)	
NC(=O)Nc1nc2ccccc2[nH]1	-12.7% (inactive)	
Cc1ccc(S(N)(=O)=O)cc1	-3.57% (inactive)	
CCCCCCN	5.51% (inactive)	
C=CC(C)(O)CCCC(C)CCCC(C)CCCC(C)C (stereo not given)	-15.9% (inactive)	
Nc1ccc(N)c(Cl)c1		39.8 µM (active)
O=c1[nH]ncc2ccccc12	-3.07% (inactive)	
CCCCC(CC)COP(=O)(OCC(CC)CCCC)OCC(CC)CCCC (stereo not given)	-12.1% (inactive)	
O=C1OC(=O)c2ccccc21	-3.69% (inactive)	
COc1cc(-c2ccc(N=C=O)c(OC)c2)ccc1N=C=O	-25.9% (inactive)	
COc1ccc(C(=O)Nc2ccccc2)cc1[N+](=O)[O-]	-7.85% (inactive)	
C1CCCNCC1	4.14% (inactive)	
CCOC(=O)C1OC1c1ccccc1 (stereo not given)	-12.5% (inactive)	
O=[N+]([O-])c1cccc(I)c1	-4.66% (inactive)	
O=C(O)c1cc(N=Nc2ccc([N+](=O)[O-])cc2)ccc1O	-16.7% (inactive)	
CC(C)(C)C(=O)C1C(=O)c2ccccc2C1=O	-15.5% (inactive)	
Cc1c(N)cccc1Cl	-2.64% (inactive)	
CCCC(=O)OC(=O)CCC	-5.51% (inactive)	
C=CC(=O)CC	8.02% (inactive)	

SMILES	activity change, negative = cytotoxic	Potency
O=CC(=O)c1ccccc1	-27.5% (inactive)	
Oc1ccc2c(c1)OCO2	-14.2% (inactive)	
Nc1cnn([C@@H]2O[C@H](CO)[C@@H](O)[C@H]2O)c(=O)n1	-17.2% (inactive)	
O=[N+]([O-])c1ccccc1Nc1ccccc1	-1.17% (inactive)	
CC(=O)c1ccc(Cl)c(Cl)c1Cl	-1.4% (inactive)	
C=C1CC[C@H](O)C/C1=C/C=C1\CCC[C@]2(C)[C@@H]([C@H](C)CCCC(C)C)CC[C@@H]12		39.8 µM (active)
c1ccc(COCc2ccccc2)cc1	-4.76% (inactive)	
N=C1C=CC(=C(c2ccc(N)cc2)c2ccc(N)cc2)C=C1		12.6 µM (active)
S=C(NC1CCCCC1)NC1CCCCC1	-14.6% (inactive)	
O=C(O)c1ccc([N+](=O)[O-])cc1	-7.3% (inactive)	
Cc1ccc2ccc3cccc4ccc1c2c34	-1.64% (inactive)	
Nc1ccc2c(c1)C(=O)c1ccccc1C2=O	-22.3% (inactive)	
Cc1ccc(N)cc1[N+](=O)[O-]	-7.39% (inactive)	
CCCCNCC	-10.1% (inactive)	
O=C1c2ccccc2C(=O)C1(O)O	-20.8% (inactive)	
C=C(C#N)C(=O)OCC	-0.459% (inactive)	
OCC(CBr)(CBr)CBr	-10.6% (inactive)	
CC(C)OCC1CO1 (stereo not given)	4.23% (inactive)	
Nc1ccc(-c2ccc(N)c(O)c2)cc1O	-12.8% (inactive)	
O=C(O)/C=C/c1ccc(/C=C/C(=O)O)cc1	-1.87% (inactive)	

Source: PubChem BioAssay (NCATS)
